Reference: PubChem BioAssay (NCATS)
Records with an inconclusive call do not appear. Where a call stands in place of a potency, no number is given. Active and inactive are the calls of the source. Calls come from the whole dose curve; as a rule, active = well fitted cell-killing curve with a large enough effect; inconclusive = small, poorly fitted or top-dose-only effect, or effect the other way; inactive = no such curve, though single readings can be large or run the other way.

How the values were obtained:
[1] = Viability qHTS for spleen associated tyrosine kinase inhibitor (SYKi) naive MV4-11 cells (AID 1963823); note: nearly all actives have a fitted effect of over 40% in size
How it was run: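 SYK inhibitor-naive MV4-11 cells, 500 per well, exposed to compounds for 72 hr at 37 C, 5% CO2. Viability read as CellTiter-Glo luminescence after 10 min at room temperature.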

[2] = Viability qHTS for spleen associated tyrosine kinase inhibitor (SYKi) drug resistant MV4-11 cells (AID 1963824); note: nearly all actives have a fitted effect of over 35% in size
How it was run: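 SYK inhibitor-resistant MV4-11 AML cells, 500 per well, added to predispensed compounds and incubated 72 hr at 37 C, 5% CO2. Viability measured by CellTiter-Glo luminescence after 10 min at room temperature.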
Potency is the fitted concentration of half-maximal effect.

C=C1CC23CC1(O)CCC2C1=CC2OC(=O)C(C)(C2O)C1C3C(=O)O (configuration not stated)
Potency [1]: inactive
Potency [2]: inactive

CC1OC(O[C@H]2CC[C@@]3(C)C(CC[C@]4(C)C3CC=C3C5CC(C)(C)CC[C@]5(C(=O)OC5OC(CO)C(OC6OCC(OC7OCC(O)C(O)C7O)C(O)C6O)C(O)C5O)CC[C@]34C)C2(C)C)C(O)C(O)C1OC1OC(CO)C(O)C(OC2OC(CO)C(O)C(O)C2O)C1O (some centres not stated)
viability (% of control) [1]: 54.2% [at 9.25 µM] (inactive)
viability, % of control [2]: 62.2% [at 9.25 µM] (inactive)

O=C(Nc1cccc(Nc2nccc(Nc3cccc(C(F)(F)F)c3)n2)c1)C1CC1
Potency [1]: 1.84 µM (active)
Potency [2]: 1.84 µM (active)

Cc1ncc(Cl)cc1NCc1ccc(C(=O)NC(CC2CCCC2)C(=O)NC2CC2)s1 (configuration not stated)
Potency [1]: 20.6 µM (active)
Potency [2]: 18.6 µM (active)

CC(=O)O[C@@H]1[C@@H](CO)O[C@@](CO)(O[C@H]2O[C@H](COC(=O)/C=C/c3ccccc3)[C@@H](O)[C@H](O)[C@H]2O)[C@H]1O
Potency [1]: inactive
Potency [2]: inactive

CC(=O)O[C@H]1CC[C@@]2(CI)C(=CC[C@@H]3[C@@H]2CC[C@]2(C)[C@@H]([C@H](C)CCCC(C)C)CC[C@@H]32)C1
viability (% of control) [1]: 88.4% [at 9.25 µM] (inactive)
viability, % of control [2]: 83% [at 9.25 µM] (inactive)

C=C1[C@@H](C2=CC(=O)OC2)CC[C@@]2(O)[C@@H]1CC1[C@H]2CC[C@@H]2C[C@@H](O[C@H]3O[C@@H](C)[C@@H](O[C@@H]4O[C@H](CO[C@@H]5O[C@H](CO)[C@@H](O)[C@H](O)[C@H]5O)[C@@H](O)[C@H](O)[C@H]4O)[C@H](OC)[C@H]3O)CC[C@]12C (some centres not stated)
Potency [1]: 2.19 µM (active)
Potency [2]: 1.55 µM (active)

CC(C)C1NC(=O)CNC(=O)C2CCCN2C(=O)C(Cc2c[nH]c3ccccc23)NC(=O)CNC(=O)C(Cc2ccc(O)cc2)NC(=O)CNC1=O (configuration not stated)
Potency [1]: inactive
Potency [2]: inactive

CCOC(=O)C(CCc1ccccc1)NC(C)C(=O)N1C(=O)N(C)CC1C(=O)O (configuration not stated)
Potency [1]: inactive
Potency [2]: inactive

Cc1coc2c1CC1OC1(C)CCC1OC1(C)C2 (configuration not stated)
Potency [1]: inactive
Potency [2]: inactive

CCCCC/C=C\C/C=C\CCCCCCCC(=O)NC(C)c1ccccc1 (configuration not stated)
Potency [1]: 11.9 µM (active)
Potency [2]: 7.5 µM (active)

C=C1CCC[C@]2(C)CC/C(=C(/CO)C(=O)OC)C[C@@H]12
Potency [1]: 20.6 µM (active)
Potency [2]: 14.6 µM (active)

O=C(NN1CCCCC1)c1nn(-c2ccc(Cl)cc2Cl)c(-c2ccc(C#Cc3ccc(C(F)(F)F)cc3)s2)c1CNS(=O)(=O)N1CCCC1
Potency [1]: inactive
Potency [2]: inactive

C=C(C)C1CCC2(C(=O)O[C@@H]3O[C@H](CO[C@@H]4O[C@H](CO)[C@@H](O)[C@H](O)[C@H]4O)[C@@H](O)[C@H](O[C@@H]4O[C@@H](C)[C@H](O)[C@@H](O)[C@H]4O)[C@H]3O)CCC3(C(=O)O)C(CCC4C5(C)CCC(O)C(C)(C)C5CCC43C)C12 (some centres not stated)
viability (% of control) [1]: 84.2% [at 9.25 µM] (inactive)
viability, % of control [2]: 114% [at 9.25 µM] (inactive)

O=C1NC(=O)C(c2cn3c4c(cccc24)CCC3)C1c1c[nH]c2ccccc12 (configuration not stated)
Potency [1]: 0.92 µM (active)
Potency [2]: 0.92 µM (active)

Cn1c(=O)c2nc(/C=C/c3cccc(Cl)c3)n(C)c2n(C)c1=O
Potency [1]: inactive
Potency [2]: inactive

COc1cc(C(CO)CO[C@@H]2O[C@H](CO)[C@@H](O)[C@H](O)[C@H]2O)ccc1O (some centres not stated)
Potency [1]: inactive
Potency [2]: inactive

CC(C)c1nc(N(C)S(C)(=O)=O)nc(-c2ccc(F)cc2)c1/C=C/[C@@H](O)C[C@@H](O)CC(=O)O
Potency [1]: 8.2 µM (active)
Potency [2]: 2.91 µM (active)

CC(C)=CCC[C@](C)(O[C@@H]1O[C@H](CO[C@@H]2OC[C@H](O)[C@H](O)[C@H]2O)[C@@H](O)[C@H](O)[C@H]1O)[C@H]1CC[C@]2(C)[C@@H]1[C@H](O)C[C@@H]1[C@@]3(C)CC[C@H](O[C@@H]4O[C@H](CO)[C@@H](O)[C@H](O)[C@H]4O[C@@H]4O[C@H](CO)[C@@H](O)[C@H](O)[C@H]4O)C(C)(C)[C@@H]3CC[C@]12C
Potency [1]: inactive
Potency [2]: inactive

COc1cc(/C=C/C=O)cc(OC)c1O[C@@H]1O[C@H](CO)[C@@H](O)[C@H](O)[C@H]1O
Potency [1]: inactive
Potency [2]: inactive

CNC(=O)[C@@H](c1ccccc1)N1CCc2cc(OC)c(OC)cc2[C@@H]1CCc1ccc(C(F)(F)F)cc1
Potency [1]: 20.6 µM (active)
Potency [2]: 20.6 µM (active)

Cn1c(=O)cc(N2CCCC(N)C2)n(Cc2ccccc2C#N)c1=O (configuration not stated)
Potency [1]: inactive
Potency [2]: inactive

O=C1C[C@]23C=CCN4CCC5c6cc7c(cc6N1[C@@]5(CC2)C43)OCO7 (some centres not stated)
Potency [1]: 10.1 µM (active)
Potency [2]: 14.3 µM (active)

CN(C)CCN(Cc1ccc(-c2ccc(CNCCc3ccccc3)cc2)cc1)C(=O)CCC1CCCC1
Potency [1]: 1.03 µM (active)
Potency [2]: 0.92 µM (active)

CN1C(=O)c2ccccc2-n2c(nc3ccccc3c2=O)[C@@]12O[C@H]2c1ccccc1
Potency [1]: 3.6 µM (active)
Potency [2]: inactive

COc1cc(C(=O)O)ccc1OC1OC(CO)C(O)C(O)C1O (configuration not stated)
Potency [1]: inactive
Potency [2]: inactive

COc1c(O[C@@H]2O[C@H](CO)[C@@H](O)[C@H](O)[C@H]2O)c(CCC(=O)O)cc2ccoc12
Potency [1]: inactive
Potency [2]: inactive

C=C1C(=O)O[C@@H]2[C@H]1CC(=O)[C@H](C)[C@@](O)(C(=O)/C=C/C)[C@H]2OC(=O)C(C)CC (some centres not stated)
Potency [1]: 0.36 µM (active)
Potency [2]: 0.508 µM (active)

COc1cc(C(O)C(CO)Oc2ccc(CCCO[C@@H]3O[C@@H](C)[C@H](O)[C@@H](O)[C@H]3O)cc2OC)ccc1O (some centres not stated)
Potency [1]: inactive
Potency [2]: inactive

CC(C)CCNC(=O)[C@H](CC(C)C)NC(=O)[C@H]1O[C@@H]1C(=O)O
Potency [1]: inactive
Potency [2]: inactive

CC(C)C1C(OC(=O)/C=C/c2ccccc2)CC2(C)OC2CCC2(C)OC2C1O (configuration not stated)
Potency [1]: inactive
Potency [2]: inactive

CC(=O)OC[C@@]12C(=O)C[C@@H](C)[C@]3(C[C@@H](c4ccoc4)O[C@H]3OC(C)=O)[C@H]1CCC[C@]21CO1
Potency [1]: inactive
Potency [2]: inactive

CS(=O)(=O)c1ccc([C@@H](C[C@H]2CCC(=O)C2)C(=O)Nc2cnccn2)cc1Cl
Potency [1]: 15.8 µM (active)
Potency [2]: 15.8 µM (active)

C=C1C2CCC3CC2(CC(O)C2(O)C1CC(OC1OC(CO)C(O)C(O)C1O)C2(C)C)CC3(C)O (configuration not stated)
Potency [1]: inactive
Potency [2]: inactive

Cc1ccc(NS(=O)(=O)c2ccc3c(c2)CCC(=O)N3)cc1C
Potency [1]: 11.6 µM (active)
Potency [2]: 9.2 µM (active)

CC(C)C(=O)O[C@@H]1[C@@H](O)[C@@H](O[C@H]2O[C@H](CO)[C@@H](O)[C@H](O)[C@H]2O)O[C@H](CO)[C@H]1O
Potency [1]: inactive
Potency [2]: inactive

CN(C)CCCCC(=O)Nc1ccc(NC(=S)NC(=O)c2ccc(C(C)(C)C)cc2)cc1
Potency [1]: 1.3 µM (active)
Potency [2]: 1.46 µM (active)

C/C=C/C=C/[C@@H]1O[C@](O)([C@H](CC)C(=O)NC/C=C/C=C(\C)[C@@H](OC)[C@@H](C)[C@@H]2O[C@H](/C=C/C=C/C=C(\C)C(=O)c3c(O)ccn(C)c3=O)[C@H](O)[C@@H]2O)[C@H](O)[C@H](O)C1(C)C
viability (% of control) [1]: 84.2% [at 9.25 µM] (inactive)
viability, % of control [2]: 85.3% [at 9.25 µM] (inactive)

CC(O)(C(=O)C1CC1(CO)COC1OC(CO)C(O)C(O)C1O)C1C(O)CC2C3CC=C4CC(O)CC(O)C4(C)C3C(O)CC21C (configuration not stated)
Potency [1]: 0.217 µM (active)
Potency [2]: 0.217 µM (active)

CC#C[C@@H](CC(=O)O)c1ccc(OCc2cccc(-c3ccc(C(F)(F)F)cc3)c2)cc1
Potency [1]: 18.6 µM (active)
Potency [2]: 16.6 µM (active)

O=C(/C=C/c1ccc(O)cc1)OC1[C@H](O)CC(O)(C(=O)O)C[C@H]1O (some centres not stated)
Potency [1]: inactive
Potency [2]: inactive

CC(C)(OC1OC(CO)C(O)C(O)C1O)C1CCC(O)(CO)C2CC(=O)C(C)(O)C2C1 (configuration not stated)
Potency [1]: inactive
Potency [2]: inactive

O=C(NCCN1CCOCC1)c1cc2c(Oc3ccc(NC(=O)C4(C(=O)Nc5ccc(F)cc5)CC4)cc3)ccnc2[nH]1
Potency [1]: 0.0259 µM (active)
Potency [2]: 0.0411 µM (active)

COc1ccc(/C=C/C(=O)O[C@H]2[C@@H]3C=CO[C@@H](O[C@@H]4O[C@H](CO)[C@@H](O)[C@H](O)[C@H]4O)[C@@H]3[C@@]3(CO)O[C@@H]23)cc1O
Potency [1]: inactive
Potency [2]: inactive

O=C(O[C@H]1[C@H](Oc2ccc(O)cc2CO)O[C@H](CO)[C@@H](O)[C@@H]1O)c1ccccc1
Potency [1]: inactive
Potency [2]: inactive

C=C1CCC2C(C)(CO[C@@H]3O[C@H](CO)[C@@H](O)[C@H](O)[C@H]3O)C(O)CCC2(C)C1C(=O)CC1=CCOC1=O (some centres not stated)
Potency [1]: inactive
Potency [2]: inactive

CC1OC2OC(=O)C3(C)CC4=C(CO)C5=C(CC(=O)C4(C)C(C1=O)C23)C(C)(C)OC(=O)C5 (configuration not stated)
Potency [1]: inactive
Potency [2]: inactive

CC1(C)CC[C@]2(C(=O)O[C@@H]3O[C@H](CO)[C@@H](O)[C@H](O)[C@H]3O)CC[C@]3(C)C(=CCC4[C@@]5(C)C[C@H](O)[C@H](O[C@@H]6O[C@H](C(=O)O)[C@@H](O)[C@H](O)[C@H]6O)[C@@](C)(CO)C5CC[C@]43C)C2C1 (some centres not stated)
viability (% of control) [1]: 24.2% [at 9.25 µM] (inactive)
viability, % of control [2]: 20.7% [at 9.25 µM] (inactive)

CC(CO)C1CCC2(C)CC3C(CO)CC(O)C3C(C)(O)C/C=C/12 (configuration not stated)
Potency [1]: inactive
Potency [2]: inactive

Nc1nc2c(nc(Br)n2[C@@H]2O[C@@H]3COP(=O)(O)O[C@H]3[C@H]2O)c(=O)[nH]1
Potency [1]: inactive
Potency [2]: inactive

CC1(C)CC[C@]2(C(=O)O[C@@H]3O[C@H](CO[C@@H]4O[C@H](CO)[C@@H](O)[C@H](O)[C@H]4O[C@@H]4O[C@H](CO)[C@@H](O)[C@H](O)[C@H]4O)[C@@H](O)[C@H](O[C@@H]4O[C@H](CO)[C@@H](O)[C@H](O)[C@H]4O)[C@H]3O)CC[C@]3(C)C(=CCC4[C@@]5(C)CC[C@@H](O)[C@@](C)(C(=O)O[C@@H]6O[C@H](CO)[C@@H](O)[C@H](O)[C@H]6O)C5CC[C@]43C)[C@@H]2C1 (some centres not stated)
viability (% of control) [1]: 73.4% [at 9.25 µM] (inactive)
viability, % of control [2]: 80.3% [at 9.25 µM] (inactive)
